Compound activity deposited in PubChem BioAssay by National Center for Advancing Translational Sciences (NCATS).
IL1B secr inh – inflammasome signaling inhibition, IL-1 beta readout; THP-1 LPS/ATP IL-1B secretion, AlphaLISA, 16 h; hits give low values; activity change, % at 57.5 µM; 360,000 compounds, 4.7% hits; in the data active = activity change below about -50%; inconclusive = mostly about -30% to -49%
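Secreted IL-1B measured by AlphaLISA bead assay after 16 h compound exposure of THP-1 cells; compounds (final up to 57.5 uM) added 1 h before LPS (250 ng/mL) and ATP (1.25 mM) stimulation; lower signal means less secretion.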
ELG1 repair inh – ELG1-dependent DNA repair inhibition; Potency, µM (top dose mostly 46.1 µM), for the others: top-dose activity change, negative = inhibition, hits mostly inhibitors; HEK293T ELG1-luciferase reporter, luminescence, 16 h; DNA damage induced by 5-fluorouridine; 330,000 compounds, 2.3% hits; also: potency is read from the fitted curve at half-maximal effect; nearly all actives have a fitted effect of over 55% in size
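Step one: seed 2,000 cells per well. Step two: pin-transfer compound or DMSO alongside 5-fluorouridine. Step three: incubate 16 hr, 37 °C, 5% CO2. Step four: add ONE-Glo, wait 30 min, read luminescence.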
TDP1 cell CPT – growth inhibition of DT40 Tdp1-/-;hTDP1 cells with camptothecin (screen for TDP1 inhibitors); 420,000 compounds, 12% hits; chicken DT40 Tdp1-/-;hTDP1 cells + 20 nM CPT, ATP luminescence, 48 h; Potency, µM (doses to about 46.2 µM), inactives show at the highest dose activity change, negative = growth inhibition, usual class: inhibitors; AID 686979; also: potency is read from the fitted curve at half-maximal effect; nearly all actives have a fitted effect of over 55% in size
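Chicken DT40 Tdp1-/- cells stably complemented with human TDP1 were seeded at 400 cells/well in medium containing 20 nM camptothecin, exposed to pin-transferred compounds, and grown at 37 °C for at least 48 hr. Viability was read as ATP luminescence.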
DT40 TDP1 no CPT – qHTS for Inhibitors of human tyrosyl-DNA phosphodiesterase 1 (TDP1): qHTS in cells in absence of CPT. DT40 Tdp1-/- hTDP1 cells, no CPT, ATP luminescence, 48 h. Potency, µM (highest dose often 46.2 µM), without a hit: top-dose activity change, negative = growth inhibition, actives largely listed as inhibitors. 420,000 compounds, 15% hits; also: potency is read from the fitted curve at half-maximal effect; nearly all actives have a fitted effect of over 55% in size
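Chicken DT40 Tdp1-/- cells stably complemented with human TDP1 were seeded at 400 cells/well with DMSO in place of 20 nM camptothecin. After compound pinning, cells grew at least 48 hr at 37 °C; viability read by CellTiter-Glo luminescence.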
VP16 counter – inhibits Gal4-VP16 luciferase reporter, ROR gamma counter-screen; Drosophila S2 Gal4-VP16 UAS-luciferase, luminescence, 20 h; Potency, µM (titrated, usually from 53.6 µM), inactives show top-dose activity, negative = inhibition, usual class: inhibitors; 310,000 compounds, 3.5% hits; AID 2546;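 also: Gal4-VP16 expression switched on by copper sulfate through the metallothionein promoter; potency is read from the fitted curve at half-maximal effect; nearly all actives have a fitted effect of over 50% in size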
RORg inh – inhibitors of mouse ROR gamma transcriptional activity; P51450; Drosophila S2 Gal4-RORgamma UAS-luciferase reporter, 20 h; Potency, µM (top dose mostly 53.6 µM), for the others: top-dose activity change, negative = inhibition, actives largely listed as inhibitors; 310,000 compounds, 5.4% hits; also: potency is read from the fitted curve at half-maximal effect; nearly all actives have a fitted effect of over 60% in size
Target sequence (P51450 whole entry, looked up, the tested form may be a part): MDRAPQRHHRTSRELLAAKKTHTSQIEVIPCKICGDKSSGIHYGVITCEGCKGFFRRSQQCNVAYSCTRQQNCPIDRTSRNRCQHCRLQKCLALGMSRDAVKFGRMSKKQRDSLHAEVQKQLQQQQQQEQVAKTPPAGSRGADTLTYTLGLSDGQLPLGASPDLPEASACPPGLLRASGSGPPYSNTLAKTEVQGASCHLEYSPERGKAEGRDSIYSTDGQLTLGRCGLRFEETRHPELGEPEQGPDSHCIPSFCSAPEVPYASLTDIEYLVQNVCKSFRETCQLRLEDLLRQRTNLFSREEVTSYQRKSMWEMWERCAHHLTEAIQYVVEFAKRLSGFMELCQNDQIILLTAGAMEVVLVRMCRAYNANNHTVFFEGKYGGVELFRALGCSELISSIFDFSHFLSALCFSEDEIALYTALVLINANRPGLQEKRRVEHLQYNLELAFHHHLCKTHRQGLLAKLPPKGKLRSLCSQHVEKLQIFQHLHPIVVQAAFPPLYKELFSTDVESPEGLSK
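ROR gamma transcriptional activity was tracked as Gal4-UAS luciferase output in stably transfected Drosophila Schneider cells, with compound added 1 hr before 700 uM copper sulfate induction and a 20 hr ambient-temperature incubation.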
* marks the source's active call; other numbers are inactive results; ? = inconclusive; . = no result given; [ ] = dose if it differs, or a comment. Sampled rows, rich in hits. Any-hit rate of the full collection: about 21%. Unless noted, calls follow the shape of the dose curve; as a rule, active = well fitted curve in the direction sought with a large enough effect; inconclusive = small, poorly fitted or top-dose-only effect, or another doubt; inactive = no such curve, though single readings can be large; an effect the other way counts as inactive or inconclusive. % is scaled to controls: 0 for no effect and ±100 for the full control effect.

SMILES | IL1B secr inh | ELG1 repair inh | TDP1 cell CPT | DT40 TDP1 no CPT | VP16 counter | RORg inh
O=C(CCN1C(=O)C2C3C=CC(C3)C2C1=O)N1CCN(c2cccc(Cl)c2)CC1 (stereo not drawn) | -1 | -1% | 16µM* | 16µM* | -15% | 39%
COc1cc(-c2nc(Cn3nnc(C(=O)Nc4cc(C)cc(C)c4)c3C)c(C)o2)cc(OC)c1OC | . | . | ? | 12µM* | . | .
COc1ccc(CN2C(=O)C(CC(=O)NCCCCc3ccccc3)CC(C(=O)N(C)C)=C2C)cc1 (stereo not drawn) | -2 | . | ? | 18µM* | . | .
COc1cccc(C(=O)N2CCC2(C)C(=O)NC(C)C)c1 (stereo not drawn) | 29 | . | -12% | ? | . | .
c1ccc2nc(C3=NCCN3)ccc2c1 | . | . | -3% | -24% | -24% | -14%
c1ccc(-c2cc3nc(NCC4CC4)nc(NCC4CCCCC4)c3s2)cc1 | -109* | . | 4.6µM* | 2.9µM* | . | .
Cc1nc(-c2ccccc2)c(Cc2ccccc2O)c(=O)[nH]1 | 22 | -2% | 5.8µM* | 5.2µM* | -2% | 14%
C/C=C\C[C@H](C)[C@H](O)[C@H]1C(=O)N[C@@H](CC)C(=O)N(C)CC(=O)N(C)[C@@H](CC(C)C)C(=O)N[C@@H](C(C)C)C(=O)N(C)[C@@H](CC(C)C)C(=O)N[C@@H](C)C(=O)N[C@@H](C)C(=O)N(C)[C@@H](CC(C)C)C(=O)N(C)[C@@H](CC(C)C)C(=O)N(C)[C@@H](C(C)C)C(=O)N1C | . | . | . | . | -8%[17 µM] | 5%[16.9 µM]
CCOC(=O)C1CCN(Cc2nnc(-c3ccccc3C)o2)CC1 | 48 | -2% | -15% | 2% | 1% | -16%
O=C(CSc1nc2c(c(=O)[nH]1)CCC2)Nc1ccccc1C(F)(F)F | . | . | 8% | -2% | . | .
Cc1ccc(C(=O)c2cc3c(cc2[N+](=O)[O-])OCCO3)cc1 | ? | ? | 2% | ? | -19% | 39%
CCN(CC)S(=O)(=O)c1ccc(OC)c(NC(=O)c2cccc(C)c2[N+](=O)[O-])c1 | ? | ? | ? | -28% | -11% | 14%
COc1cccc(/C=C(\C#N)C(=O)Nc2ccc(NC(C)=O)cc2)c1OC | . | . | 5% | 5% | . | .
COc1cc(/C=N/NC(=O)c2cccnc2)ccc1OS(=O)(=O)c1ccc(F)cc1 | 27 | ? | ? | 21µM* | -11% | -1%
O=C(NN1CCN(Cc2ccccc2)CC1)c1ccc(N2CCOCC2)c([N+](=O)[O-])c1 | 39 | ? | 0% | ? | -4% | -9%
CCOC(=O)[C@@H]1[C@H]2COc3ccc(Br)cc3[C@@H]2N2C(=O)N(c3ccc(Br)cc3)C(=O)[C@]12C | -9 | 0% | -14% | ? | 1% | 2%
CCN1C(=NCCCCO)N[C@@H](c2ccccc2)C(C(=O)OC)=C1C | . | . | . | . | -2% | 2%
CCCCOC1(c2ccccc2)NC(=S)NN=C1c1ccccc1 (stereo not drawn) | . | -1% | . | . | ? | 10µM*
COc1ccc(/C=C2\SC(=S)N(CCC(=O)NCCCn3ccnc3)C2=O)cc1 | -27 | 12% | ? | 16µM* | 9% | 7%
COCCCn1c(SCc2nnc(-c3ccccc3)o2)nc2sc3c(c2c1=O)CCC3 | 16 | 19% | ? | ? | 5% | -9%
CCN(CC)S(=O)(=O)c1cc(NC(=O)c2ccccc2OCc2c(C)noc2C)ccc1C | -10 | . | 16µM* | 16µM* | . | .
O=C(Nc1cccc(Cl)c1)NC1(C(=O)NCc2cccs2)CCCCC1 | -5 | ? | 21µM* | 26µM* | -21% | -33%
COc1ccc(CCNC(=O)CSCC(=O)Nc2cc(S(C)(=O)=O)ccc2Cl)cc1 | 2 | 0% | -4% | 9.2µM* | . | .
COc1ccc(N(C)S(=O)(=O)c2cccc3cccnc23)c(OC)c1 | 22 | ? | ? | 18µM* | -2% | -1%
COc1ccc(C(C)C)cc1S(=O)(=O)n1cnc(C)c1 | 6 | ? | 16µM* | 23µM* | 6% | -18%
SMILES | IL1B secr inh | ELG1 repair inh | TDP1 cell CPT | DT40 TDP1 no CPT | VP16 counter | RORg inh
Cc1onc(-c2ccccc2)c1NC(=O)OC(C)c1cccnc1 (stereo not drawn) | 10 | . | -13% | ? | . | .
CC1(C)Cc2c(c(-c3ccco3)nc3sc4c(NCCCO)ncnc4c23)CO1 | 44 | 13µM* | 10µM* | 8.2µM* | -4% | -9%
CCOc1ccc(-c2[nH]ncc2-c2ccc(Cl)cc2)c(O)c1 | -8 | -5% | 16µM* | ? | ? | 11µM*
COc1ccc(Oc2ccc(/C=N/NC(=O)c3cccnc3)cc2[N+](=O)[O-])cc1 | ? | -10% | ? | 21µM* | 16% | ?
CC1(N=Cc2cc(Cl)ccc2O)COP(=O)(NC2CCCC2)OC1 (stereo not drawn) | 22 | . | -19% | -21% | . | .
O=C(Cn1nnc(-c2ccc(CN3CCOCC3)cc2)n1)N(c1ccccc1)c1ccccc1 | 8 | -10% | 18µM* | 21µM* | 6% | 31%
CC(C)(C)c1ccc(OCCC(=O)OCC(=O)N2c3ccccc3NC(=O)C2(C)C)cc1 | -4 | 9% | ? | ? | . | .
CC[C@H](C)[C@H](NC(=O)[C@H](Cc1ccc(O)cc1)NC(=O)[C@H](Cc1cnc[nH]1)NC(=O)[C@H](CCCNC(=N)N)NC(=O)[C@H](CC(C)C)NC(=O)[C@H](C)NC(=O)[C@H](CO)NC(=O)[C@H](Cc1ccc(O)cc1)NC(=O)[C@H](Cc1ccc(O)cc1)NC(=O)[C@H](CCCNC(=N)N)NC(=O)[C@H](C)NC(=O)[C@H](CC(C)C)NC(=O)[C@H](CC(=O)O)NC(=O)[C@H](CCC(=O)O)NC(=O)[C@H](C)NC(=O)[C@@H]1CCCN1C(=O)[C@H](C)NC(=O)[C@H](CC(=O)O)NC(=O)[C@H](CCC(=O)O)NC(=O)CNC(=O)[C@@H]1CCCN1C(=O)[C@H](CC(N)=O)NC(=O)[C@H](CC(=O)O)NC(=O)[C@@H]1CCCN1C(=O)[C@H](CCCCN)NC(=O)[C@H](CO)NC(=O)[C@@H]1CCCN1C(=O)[C@@H](N)Cc1ccc(O)cc1)C(=O)N[C@@H](CC(N)=O)C(=O)N[C@@H](CC(C)C)C(=O)N[C@H](C(=O)N[C@H](C(=O)N[C@@H](CCCNC(=N)N)C(=O)N[C@@H](CCC(N)=O)C(=O)N[C@@H](CCCNC(=N)N)C(=O)N[C@@H](Cc1ccc(O)cc1)C(N)=O)[C@@H](C)O)[C@@H](C)CC | . | . | . | . | -4% | 10%
CCN(CC)C(=O)CN(c1cc2c(cc1OC)oc1ccccc12)S(=O)(=O)c1ccccc1 | -12 | . | 18µM* | ? | -6% | 2%
COC(=O)C[C@H]1C=C[C@H](NC(=O)Nc2ccccc2)[C@@H](CO)O1 | -3 | . | -4% | -23% | . | .
CCCCCCCCN1[C@@H](CC(=O)OCC)c2cc(F)ccc2S1(=O)=O | 33 | . | ? | ? | . | .
CCN(C(=O)c1cccc(S(=O)(=O)N(C)C)c1)C12CC3CC(CC(C3)C1)C2 | -7 | ? | 13µM* | 12µM* | 0% | 34%
O=C(NC1CCCCC1)C(c1ccc2ncccc2c1)N(Cc1cccs1)C(=O)c1cccs1 (stereo not drawn) | ? | 16µM* | ? | ? | -9% | -1%
O=C1COc2ccc(C(=O)CSc3nnc(-c4cccs4)n3Cc3ccccc3)cc2N1 | 4 | ? | ? | ? | 7% | 12%
Cc1cc(C)c2c(N)c(C(=O)Nc3cccc(C)c3C)sc2n1 | 18 | -29% | ? | 16µM* | -20% | 17%
CCc1ccc(NCCC(=O)c2ccc(Cl)cc2)cc1 | -22 | 4% | 21µM* | 16µM* | 1% | 7%
Cc1c(C(=O)NNC(=O)c2csc(N3CCOCC3)n2)oc2ccc(Br)cc12 | 2 | . | -21% | ? | . | .
Cc1cccc(N2CCN(C(=O)c3cccc(N4C(=O)C5C6C=CC(C6)C5C4=O)c3)CC2C)c1 (stereo not drawn) | 11 | 13µM* | 13µM* | 21µM* | 3% | ?
O=C1c2cccc3cccc(c23)C(=O)N1/N=C/c1ccc(O)cc1O | -19 | -7% | -1% | -25% | -9% | -11%
